Data on 34 compounds can be found in PubChem BioAssay (NCATS).

Assay [1] deals with Calcium and integrin-binding protein 1 (Homo sapiens) (UniProt Q99828). Nature of the assay: Primary qHTS for Identification of Calcium Integrin Binding Protein 1 (CIB1) Competitor (AID 1508620). Summed up: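 CIB1-GST (1 uM final) and compound incubated 15 min at room temperature before adding FITC-alphaIIb peptide tracer (100 nM final). Competition for binding read by fluorescence polarization (ex 480, em 540) after another 15 min at room temperature.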
Sequence of Calcium and integrin-binding protein 1 (Homo sapiens) (Q99828 whole entry, looked up): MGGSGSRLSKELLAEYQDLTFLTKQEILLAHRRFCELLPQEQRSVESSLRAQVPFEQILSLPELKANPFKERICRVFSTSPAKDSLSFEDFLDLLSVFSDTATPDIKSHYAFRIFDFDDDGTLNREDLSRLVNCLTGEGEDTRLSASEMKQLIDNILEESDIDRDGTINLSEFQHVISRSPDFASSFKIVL
In general terms: qHTS replaces the single test concentration by a dilution series.

The target is the same in assay [2]. Kind of assay: Confirmatory qHTS for Identification of Calcium Integrin Binding Protein 1 (CIB1) Competitor (AID 1508617). Summed up: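 Compounds at up to 114 uM final met 1 uM GST-tagged CIB1 for 15 min at room temperature (HEPES pH 7.4, 5 mM CaCl2). FITC-labelled alphaIIb peptide, 100 nM, added; polarization read after 15 min more.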
Assay [3] can be described thus: qHTS to identify inhibitors of the type 1 interferon - major histocompatibility complex class I in skeletal muscle: primary screen against the NCATS Mechanism Interrogation Plate v5.0 (MIPE) Libary (AID 1347411). The method in brief: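 Luminescence from CRISPR HiBit-tagged endogenous HLA-B in human myoblasts reported MHC class I level after 24 h of IFN-beta (4 ng/ml) plus compound. Compounds ran as 11-point 1:3 series, top 46 uM final.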

Assay [4] can be described thus: Secretion counterscreen for inhibitors of the SERCaMP assay screened against the NCATS CANVASS Library (AID 1347390). Summed up: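 Counterscreen for secretory-pathway interference: after 4 h attachment, SH-SY5Y-GLuc cells were exposed 20 hours to compounds (final 0.001 - 77 uM), then coelenterazine added and GLuc luminescence recorded; Brefeldin A served as control.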
A general note: A counterscreen serves to expose hits that act by an unwanted route or on another target.

Assay [5] is described as follows: qHTS for activators of Nrf2/ARE signaling pathway screened against the NCATS CANVASS Library (AID 1347391). Summed up: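 Eleven-point qHTS, 16 h treatment of HepG2 cells carrying an ARE-driven beta-lactamase reporter; CCF4 ratio read (405 nm excitation, 460 and 530 nm emission), with CellTiter-Glo ATP luminescence for viability.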
Assay [6] in a line: qHTS for activators of dead-cell proteases activity screened against the NCATS CANVASS Library (AID 1347392). Summed up: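 Luminescent dead-cell protease readout (AAF-aminoluciferin, 15 min, room temperature) after 5 h compound treatment of HepG2 cells (2000/well, pre-attached 18 h). Eleven concentrations.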
Assay [7] in a line: qHTS for inhibitors of ER calcium dysfunction: SERCaMP assay screened against the NCATS CANVASS Library (AID 1347393). Summed up: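 Thapsigargin-induced ER calcium depletion drives GLuc-SERCaMP secretion from SH-SY5Y cells; compounds given 16 h beforehand were scored by lowered coelenterazine luminescence after 4 h challenge.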
The nature of assay [8]: Vero-766 cells viability qHTS against the NCATS CANVASS Library: Counterscreen for Zika virus inhibition assay (AID 1347394). The method in brief: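 CellTiter Glo luminescence measured cytotoxicity after 72 h at 37C in uninfected Vero 766 cells, plated at 1000 cells/well. Compounds were applied in an 11-point series. Wells without cells defined 100% inhibition.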
Assay [9] in a line: qHTS for inhibitors of Wild type Zika virus screened against the NCATS CANVASS Library (AID 1347396). Summed up:
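Luminescent CellTiter Glo read-out of virus-induced cytotoxicity, 72 h post-infection, in Vero 766 cells. Compounds were tested at 11 concentrations; uninfected, vehicle-treated wells defined 100% inhibition.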

Assay [10] can be described thus: Viability qHTS for inhibitors of the SERCaMP assay screened against the NCATS CANVASS Library (AID 1347400). Summed up: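 CellTiter-Glo luminescence measured cytotoxicity after 48 h at 37C of compound treatment (11-point series). Cells were SH-SY5Y-GLuc SERCaMP MJH297 derivatives, seeded at 1000 per well 4 h beforehand.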
The nature of assay [11]: Redox Reaction Profiling qHTS: Assay Interference Panel against the NCATS CANVASS Library (AID 1347401). The method in brief:
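Redox-cycling liability assessed as DTT-driven conversion of resazurin (5 uM, with 200 uM DTT, HEPES pH 7.3) to fluorescent resorufin. Fluorescence at 525/598 nm measured initially and after 15 min dark incubation.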

Assay [12] is described as follows: qHTS to identify inhibitors of the type 1 interferon - major histocompatibility complex class I in skeletal muscle: primary screen against the NCATS Pharmaceutical Collection (AID 1347407). The method in brief:
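Compounds […] were added to CRISPR-engineered HLA-B-HiBiT C25cl48 human myoblasts with 4.0 ng/ml IFN-beta. After 24 hrs at 37 C, cells were lysed and HiBiT luminescence measured.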

The target of assay [13] is Protein phosphatase 1D (Homo sapiens) (UniProt O15297). Nature of the assay: RapidFire Mass Spectrometry qHTS Assay for Modulators of WT P53-Induced Phosphatase 1 (WIP1) (AID 1347424). Summed up:
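RapidFire mass spectrometry measured dephosphorylated peptide after 5 min room-temperature reaction of 2 uM VEPPL-pS-QETFS with 10 nM WIP1 (50 mM Tris-HCl pH 7.5, 30 mM MgCl2, 0.1 mM EGTA, BSA), following 1 hr compound preincubation; 1 uM isotope-labelled product standard.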

For assay [14] the target is unchanged. Kind of assay: Rhodamine-PBP qHTS Assay for Modulators of WT P53-Induced Phosphatase 1 (WIP1) (AID 1347425). Summed up:
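The read-out is the change in Rhodamine-PBP fluorescence (f1 - f0, ex 525/em 598 nm) as Pi is released, read each minute for 11 min. Final reaction: 5 nM WIP1, 10 uM phosphopeptide VEPPL-pS-QETFS, 10 uM Rh-PBP, 50 mM Tris-HCl pH 7.5, 30 mM MgCl2. Compound was preincubated with enzyme for 1 hour at room temperature.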

Assay [15] is described as follows: Primary qHTS for inhibitors of La Crosse Virus (LACV) - induced cell death in SH-SY5Y cells (AID 1508616). Summed up:
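Rescue of virus-induced death was read as ATPLite luminescence after 6 days at 37C, scaled between DMSO wells with LACV and without virus. Cells were SH-SY5Y, 6000/well, infected at 0.01 MOI after compound addition.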

Inconclusive results are not listed. Activity calls are given as the source filed them. Calls come from the whole dose curve; as a rule, active = well fitted curve in the direction sought with a large enough effect; inconclusive = small, poorly fitted or top-dose-only effect, or another doubt; inactive = no such curve, though single readings can be large; an effect the other way counts as inactive or inconclusive.

Sequence of Protein phosphatase 1D (Homo sapiens) (O15297 whole entry, looked up): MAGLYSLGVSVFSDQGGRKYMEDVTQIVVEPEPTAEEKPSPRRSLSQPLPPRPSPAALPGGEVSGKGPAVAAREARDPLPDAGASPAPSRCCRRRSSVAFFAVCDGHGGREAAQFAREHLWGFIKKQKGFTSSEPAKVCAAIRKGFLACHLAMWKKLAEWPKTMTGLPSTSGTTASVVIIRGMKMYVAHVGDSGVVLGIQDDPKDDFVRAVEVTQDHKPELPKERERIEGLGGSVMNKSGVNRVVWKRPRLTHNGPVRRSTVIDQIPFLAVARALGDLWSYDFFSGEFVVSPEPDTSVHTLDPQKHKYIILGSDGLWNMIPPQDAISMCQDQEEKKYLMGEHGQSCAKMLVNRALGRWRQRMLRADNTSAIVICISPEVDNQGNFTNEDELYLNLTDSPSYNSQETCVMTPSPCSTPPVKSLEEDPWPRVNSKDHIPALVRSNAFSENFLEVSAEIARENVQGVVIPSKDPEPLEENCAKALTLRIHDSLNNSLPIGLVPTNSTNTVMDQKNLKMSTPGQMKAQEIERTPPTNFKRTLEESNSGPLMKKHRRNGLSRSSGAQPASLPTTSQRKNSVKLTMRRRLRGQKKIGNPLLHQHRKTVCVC

With `COC1(CC(C)C)NC(=O)C(O)(Cc2ccccc2)NC1=O` (stereo not given), in assay [1], the Potency result was “inactive”.
For the compound `CC[C@@H](c1ccc(F)c(F)c1)n1c(C(=O)OC)c(-c2ccno2)[nH]c1=S`, the Potency entry in assay [2] is “inactive”.
As to `CC1CC(O)CC(C)(C)C1(O)CCO` (stereo not given), the Potency entry in assay [1] is “inactive”.
Still for that read-out and setting: under `C=C1C2(CCC(=O)OC2(C)C)CC(OC(=O)/C(C)=C/C)C2(C)C13OC14C(=O)OC(C)(C(=O)C12C(=O)OC4C)C3OC(C)=O` (stereo not given) stands “inactive”.
For the compound `CC(=O)c1cnc2ccc(-c3cc(Cl)c(O)c(Cl)c3)nc2c1NC1CCC(CN(C)C)CC1` (stereo not given), the Potency in assay [3] is 0.151 µM (active). Moreover, the Potency entry in [1] is “inactive”.
With `Cc1nnc(C(C)C)n1C1CC2CCC(C1)N2CCC(NC(=O)C1CCC(F)(F)CC1)c1ccccc1` (stereo not given), the Potency entry in assay [3] and in assay [1] was “inactive” each time.
Consider `CC1=C2C(=O)O[C@@H](c3ccoc3)[C@]2(C)CCC1`, for which the call in assay [4], in [5], in assay [6], in [7], in [8] and in [9] was inactive. The outcome in [10] and in assay [11] was inactive. Moreover, the Potency entry in [1] was “inactive”.
As for `CC1CCC2C(C)(C)C(O)CCC2(C)C12Cc1c(O)cc3c(c1O2)CN=C3N` (stereo not given), the Potency entry in assay [1] is “inactive”.
For the compound `CC(/C=C/C1(O)C(C)CC(O)CC1(C)C)OC1OC(CO)C(O)C(O)C1O` (stereo not given), the Potency result in [1] was “inactive”.
In the case of `COC1CC(OC2CCC3(C)C(=CCC4C3CCC3(C)C(C(C)O)CCC43O)C2)OC(C)C1OC1OC(C)C(OC2OC(COC3OC(COC4OC(CO)C(O)C(O)C4O)C(O)C(O)C3O)C(O)C(O)C2O)C(OC)C1O` (stereo not given), the Potency result in assay [1] is “inactive”.
Consider `COc1cc(/C=C/CO)ccc1O[C@@H]1O[C@H](CO)[C@@H](O)[C@H](O)[C@H]1O`, for which, in assay [1], the Potency result is “inactive”.
On to `O=C(O)c1ccc(CCCc2ccc(OCCc3ccc(F)cc3)cc2)o1`, for which the Potency entry in assay [1] is “inactive”.
Still for that read-out and setting: under `CC1(C)OC(=O)C(OCC2CC2)=C1c1ccc(S(C)(=O)=O)cc1` stands “inactive”; under `COc1cc2c(cc1O)C1(OC)Cc3ccc4c(c3C1N(C)CC2)OCO4` (stereo not given), “inactive”.
`Cc1c(-c2ccnn2C)cc(C(=O)NCc2ccc(S(C)(=O)=O)cn2)c(=O)n1-c1cccc(C(F)(F)F)c1`: the Potency entry in [3] and in assay [1] was “inactive” in each case.
With `CC1(CO)CC2C(O)C(=O)C3(CO)CC3(C)C2C1` (stereo not given), the Potency entry in assay [1] is “inactive”.
For `OC[C@H]1O[C@@H](Oc2ccc(O)c3cccc(O)c23)[C@H](O)[C@@H](O)[C@@H]1O`, the Potency in assay [2] was 11.2 µM (active).
As for `CC(=O)c1c(O)cc2c(c1C)C(=O)CC(O)C2` (stereo not given), the Potency result in assay [2] is “inactive”.
`Cc1cc(C)cc(NC(=O)Cc2ccc(OC(C)(C)C(=O)O)cc2)c1`: the Potency result in [1] is “inactive”.
As to `CC(=O)c1c(O)cc2cccc3c2c1CC(C)(O)O3` (stereo not given), the Potency in assay [2] was 39.8 µM (active).
For `CC1CCC(=O)CC(O)C(O)CC(=O)O1` (stereo not given), in [1], the Potency result is “inactive”.
For the compound `CC(=O)OC(C)OC(=O)C(C)c1ccc(-c2ccccc2)c(F)c1` (stereo not given), the call in assay [12], in assay [13], in assay [14] and in [15] was inactive. In [1], the Potency result was “inactive”.
With `COc1cc2c(cc1O)CCN[C@]21CS[C@@H]2c3c(OC(C)=O)c(C)c4c(c3[C@H](COC1=O)N1[C@@H]2[C@H]2c3c(cc(C)c(OC)c3O)C[C@@H]([C@@H]1O)N2C)OCO4`, the Potency in assay [3] was 0.0848 µM (active).
As to `CCOc1cc2ncc(C#N)c(Nc3ccc(OCc4ccccn4)c(Cl)c3)c2cc1NC(=O)/C=C/CN(C)C`, the Potency in assay [3] is 4.66 µM (active). Further, the Potency entry in [1] was “inactive”.
As for `COc1ncc(-c2ccc3c(Nc4cc(Oc5cc(F)cc(F)c5)cc(C(=O)O)c4)c(S(=O)(=O)NC4CC4)cnc3c2)c(OC)n1`, the Potency entry in assay [3] and in [1] was “inactive” each time.
As to `N#CCc1ccc(O)cc1O[C@@H]1O[C@H](CO)[C@@H](O)[C@H](O)[C@H]1O`, in assay [1], the Potency entry was “inactive”.
On to `Cc1cc(Nc2ncc(Cl)c(Nc3ccccc3S(=O)(=O)C(C)C)n2)c(OC(C)C)cc1C1CCNCC1`, for which the Potency in assay [3] is 20.8 µM (active). Moreover, in assay [1], the Potency entry was “inactive”.
`CC(C)[C@H]1CCC(CO)=C[C@@H]1/C=C(\CO)C(=O)O`: in [1], the Potency result was “inactive”.
Consider `CN1CC[C@@H](NC(=O)Nc2ccc(C#N)cc2)C[C@@H]1c1nc2ccccc2[nH]1`, for which the Potency entry in assay [3] and in assay [1] was “inactive” in each case.
Turning to `CC(=O)O[C@H]1CC[C@@]2(CI)C(=CC[C@@H]3[C@@H]2CC[C@]2(C)[C@@H]([C@H](C)CCCC(C)C)CC[C@@H]32)C1`, the Potency result in [1] was “inactive”.
Take `OC[C@H]1O[C@@H](Oc2cc(O)cc(/C=C/c3ccc(O)cc3)c2)[C@H](O)[C@@H](O)[C@@H]1O`: the Potency result in assay [3] and in assay [1] was “inactive” each time.
`CC1CCC2(NC1)OC1C(=O)C3C4CCC5CC(O[C@@H]6O[C@H](CO)[C@@H](O)[C@H](O)[C@H]6O[C@@H]6O[C@@H](C)[C@H](O)[C@@H](O)[C@H]6O)CCC5(C)C4CCC3(C)C1C2C` (stereo not given in full): the Potency result in assay [1] was “inactive”.
`CC(C)N(C[C@H]1O[C@@H](n2cnc3c(N)ncnc32)[C@H](O)[C@@H]1O)C1CC(CCc2nc3ccc(C(C)(C)C)cc3[nH]2)C1` (stereo not given in full): the Potency entry in assay [3] and in assay [1] was “inactive” each time.
Turning to `C=C(C)[C@@H]1CC[C@](C)(O)[C@@H](OC(=O)c2ccccc2)C1`, the Potency entry in [1] was “inactive”.
